# PubChem BioAssay AID2216 (Broad Institute, 2009)
# Screen size: about 300,000 compounds; about 3,300 (1.1%) were called active. About 6% were inconclusive and are not listed. Only a selection was taken, and actives are over-represented in it overall. A number with no mark means an inactive call.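 Rule for the calls: active = more than half of the replicate wells show a fall in the fluorescence ratio signal beyond about 16% (limit read from the data, passing the limit was not always enough); inconclusive = exactly half of the replicate wells pass the set limit; inactive = fewer than half of replicates pass the limit.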
# System: Ran GTPase (GTP-bound) - importin-beta complex
# Assay: disruptors of Ran-importin-beta complex formation – biochemical, FRET, CFP-Ran, YFP-importin-beta, homogeneous, primary screen (AID 2216);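 note: 0% = DMSO wells and 100% = Ran loaded with GDP instead of GTP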
# Conditions: cell-free CFP-Ran/YFP-importin-beta FRET ratio; stronger effect = higher value; concentration not given here
row,Structure (SMILES),inhibition
1,CNC(=O)c1cc2c(ccc3ccccc32)oc1=N,35.7% (active)
2,Cc1ccc(C(=O)Nc2cccc3ncccc23)cc1[N+](=O)[O-],-5.75%
3,CC(=O)c1cc(C#N)c(SCC(=O)C(C)(C)C)nc1C,-3.56%
4,COc1ccccc1-n1ccnc(SCC(=O)NC2CCCCC2)c1=O,-1.18%
5,COc1ccc(-c2cc(C(=O)N(C)CC(=O)Nc3ccccc3Cl)c3ccccc3n2)cc1OC,0.526%
6,Cc1onc(-c2ccccc2Cl)c1C(=O)N(Cc1ccc(N(C)C)cc1)C(C)C,-1.47%
7,O=C(Nc1ccc(OCC(=O)N2CCOCC2)cc1)c1cc(F)c(F)cc1Cl,3.93%
8,CC(Sc1nnc2c(n1)C1CCC2(C)C1(C)C)C(=O)Nc1ccccc1 (stereo not drawn),27% (active)
9,CC(=O)Oc1ccc2c(C)c(CC(C)O)c(=O)oc2c1 (stereo not drawn),10%
10,CC1CC(C)(C)CC2(C1)NC(=O)N(CC(=O)Nc1nccs1)C2=O (stereo not drawn),-1.02%
11,Cc1ccc(Cn2c(=N)c(S(=O)(=O)c3ccc(C)cc3)cc3c(=O)n4ccccc4nc32)cc1,1.91%
12,CC(C)(C)c1ccc(C(=O)NCc2ccco2)cc1,-1.24%
13,CCOC(=O)c1cc(NC(=O)c2cccnc2)ccn1,-2.83%
14,COC(=O)Cc1[nH]n(-c2nc3ccccc3s2)c(=O)c1C(C)=Nc1ccc(OC)cc1,-3.75%
15,COC(=O)Cc1ccc(OCC(=O)Nc2ccc(OC(F)(F)F)cc2)cc1,-0.217%
16,COc1ccc(NC(=O)CN(C)C(=O)c2cc(-c3ccc(C)o3)nc3ccccc23)cc1,3.47%
17,O=C(NC1CC1)C1=C[C@H](c2coc3ccccc3c2=O)C[C@H](OCCCCO)O1,8.31%
18,COc1ccc2c(c1)C(=O)Nc1cc(Cl)ccc1N2,1.28%
19,O=C(Nc1ccc(N2CCCCC2)cc1)c1cc(S(=O)(=O)N2CCOCC2)ccc1F,-0.386%
20,COc1ccc(C(=O)Cc2cnn(-c3ccccc3)c2)c(O)c1,17.5% (active)
21,O=C(CNC(=O)C12CC3CC(CC(C3)C1)C2)OCC(=O)N1CCCCC1,9.25%
22,Cc1cc(C)c(C#N)c(N2CCC(C(N)=O)CC2)n1,-1.05%
23,Cc1nc(-c2ccc(F)cc2)c(CC(=O)Nc2cc(S(=O)(=O)N3CCCCC3)ccc2C)s1,1.23%
24,C/C(=N\NC(=O)CC(C)C)c1c(C(F)(F)F)[nH]n(-c2nc3ccccc3s2)c1=O,4.64%

row,Structure (SMILES),inhibition
1,COc1cc(C2C(C(=O)c3ccc(C)o3)=C(O)C(=O)N2CCc2ccccc2)ccc1O (stereo not drawn),-0.99%
2,CS(=O)(=O)N(CC(O)Cn1c2ccccc2c2ccccc21)c1cccc2ccccc12 (stereo not drawn),2.16%
3,COC(=O)Cc1cc(=O)oc2c(C)c(O)ccc12,60.4% (active)
4,CC(=O)N1CCc2c(sc(NC(=O)CCS(=O)(=O)c3ccccc3)c2C#N)C1,2.62%
5,Nc1ccccc1/C=N\N=C/c1ccccc1N,1.49%
6,C[C@@H]1O[C@@H](OC[C@H]2O[C@@H](Oc3c(-c4ccc(O)cc4)oc4cc(O)cc(O)c4c3=O)[C@H](O)[C@@H](O)[C@@H]2O)[C@H](O)[C@H](O)[C@H]1O,2.8%
7,CCOC(=O)C1=C(O)/C(=C/c2ccc(OCC(=O)Nc3ccc(C)cc3)cc2)N=C1C,70.2% (active)
8,COc1ccc(C)cc1NC(=O)CSc1ccc(Cl)cc1,27.5% (active)
9,O=C(CSC(=S)N1CCCCC1)c1c(F)cccc1F,18.8% (active)
10,O=C1c2ccccc2C(=O)c2c1cccc2N1CCN(C/C=C/c2ccccc2)CC1,-1.77%
11,COCCCn1c(SCC(=O)Nc2oc(C)c3c(C)n[nH]c(=O)c23)nc2sc3c(c2c1=O)CCC3,-0.217%
12,Cc1cc(O)c(Sc2ccccc2)c(=O)o1,-1.75%
13,COc1ccc(-c2cc(C(=O)Nc3ccccc3O)c3ccccc3n2)cc1,5.76%
14,CSCCC(NC(=O)c1ccco1)C(=O)Nc1cc(C)ccn1 (stereo not drawn),-2.09%
15,COc1ccc2oc(=O)c(C(=O)N3CCCC3)cc2c1,0.715%
16,COc1cc(C2C(C#N)=C(N)Oc3n[nH]c(-c4ccccn4)c32)cc(OC)c1OC (stereo not drawn),-0.727%
17,COc1ccc(NC(=O)C2COc3ccccc3O2)cc1 (stereo not drawn),3.21%
18,CCOc1ccc2nc(N3CCCN(C(=O)Nc4ccccc4C)CC3)c(C#N)cc2c1,119% (active)
19,COc1ccc(/C=C(\C#N)c2c[nH]c3ccccc23)cc1,17.3% (active)
20,N#Cc1c(N)n(CCOC(=O)c2ccc(Cl)cc2)c2nc3ccccc3nc12,39.9% (active)
21,COc1ccc(-c2csc3ncnc(N4CCN(S(=O)(=O)c5cccc(F)c5)CC4)c23)cc1,-3.81%
22,Cc1c(CC(=O)NCCCCCC(=O)O)c(=O)oc2cc3occ(-c4ccccc4)c3cc12,3.1%
23,COc1cccc(C(=O)c2cc3ccc(O)cc3oc2=O)c1,26.4% (active)
24,COCCN1C(=O)N[C@@H](CCc2ccccc2)[C@H](C(C)=O)[C@H]1C,-2.31%

row,Structure (SMILES),inhibition
1,COC(=O)c1sc(NC(=O)c2ccc(OC)cc2OC)nc1C,-3.52%
2,Cc1cccn2c(=O)c(/C=C(\C#N)S(=O)(=O)c3ccc(Cl)cc3)c(N3CCC(C(N)=O)CC3)nc12,16.6% (active)
3,CCCCCCCCCCCCN1[C@@H](CC(C)=O)c2cc(F)cc(F)c2S1(=O)=O,-0.304%
4,COCCNc1ncnc2c1nc1n2CCCC1,-7.47%
5,Cn1cnnc1SCc1nnc(-c2ccccc2Br)o1,2.51%
6,CCN(CC(=O)Nc1ccc(S(=O)(=O)N2CCCC2)cc1)CC(=O)Nc1cccc(OC)c1,4.35%
7,Cc1ccsc1C1C(C#N)=C(N)OC2=C1C(=O)CC(C)(C)C2 (stereo not drawn),-0.947%
8,COc1cccc(C(=O)NNC(=O)c2cccc(F)c2)c1,-3.67%
9,O=c1oc2cc(O)ccc2cc1-c1ccc(F)cc1,149% (active)
10,CCCCc1ccc(NC(=S)NCCCN2CCOCC2)cc1,1.19%
11,CCCCn1c(N)c(N(CCC(C)C)C(=O)CC2OC(=O)c3ccccc32)c(=O)[nH]c1=O (stereo not drawn),0.056%
12,O=C(Cc1ccc(Br)cc1)NCCc1ccccc1,5.4%
13,COc1ccccc1OCC(=O)Nc1ccccc1C(=O)NC1CC1,-1.85%
14,COc1ccc(/C=C(\C#N)C(=O)ONC2=NCCCCC2)cc1,2.96%
15,O=S(=O)(NC1CCCCC1N1CCCCC1)c1ccc(Cl)cc1 (stereo not drawn),2.32%
16,CC(Oc1ccc(F)cc1)C(=O)Nc1ccccc1C(=O)NC1CC1 (stereo not drawn),-6.02%
17,CCS(=O)(=O)c1ccc(-c2cccc(NC(=O)c3ccc(Br)o3)c2)nn1,2.1%
18,COc1ccc(CNc2nnnn2C)cc1,0.267%
19,Cc1ccc(C2=C/C(=C\c3cccnc3)C(=O)O2)cc1,8.88%
20,OCCNCc1cccc(OCc2ccccc2Cl)c1,17.6% (active)
21,COc1ccc(NC(=O)CSc2nnc(Cc3ccccc3)c(=O)n2N)cc1,-2%
22,O=C(CCC1CCCN(C(=O)c2ccc(F)c(F)c2)C1)N1CCN(c2ccccn2)CC1 (stereo not drawn),2.85%
23,CCCNC(=O)CCn1cc(-c2ccc(OC)cc2)nc1CCN,-0.23%
24,N=c1oc2ccccc2cc1C(=O)NCc1ccccc1,2.48%

row,Structure (SMILES),inhibition
1,CCc1cccc(NC(=O)COC(=O)C2CCN(c3ccc(C(F)(F)F)cn3)CC2)c1,-2.11%
2,O=C1CC2(CCCC2)Oc2ccc(Cl)cc21,-0.936%
3,Cc1cc(C)cc(NS(=O)(=O)c2ccc(Oc3ncc(C(F)(F)F)cc3Cl)cc2)c1,1.58%
4,COc1ccc(C(=O)Nc2cccc(NC(=O)c3ccc(OC)cc3OC)n2)c(OC)c1,3.03%
5,COC(=O)[C@]1(C)N[C@H](c2ccc(-c3ccc(Cl)c(Cl)c3)cc2)[C@@H]2C(=O)N(C)C(=O)[C@@H]21,1.99%
6,COc1ccccc1/C=C/C(=O)NC(=S)N1CCOCC1,-1.73%
7,CCCCN1C(=O)CCC(C(=O)O)C1c1ccc(OC)cc1 (stereo not drawn),-1.74%
8,CCN1CCN(CC(=O)Nc2sc3c(c2C#N)CCC3)CC1,-1.32%
9,CCCc1cc(=O)oc2c(C)c(O)c(CN3CCCCC3)cc12,58.6% (active)
10,CC(C)Oc1ccc(S(=O)(=O)N2CCOCC2)cc1NC(=O)C1CSC2(C)CCC(=O)N12 (stereo not drawn),-2.87%
11,CCc1noc(C)c1C(=O)N1CCCC(N2CCN(c3ccc(F)cc3)CC2)C1 (stereo not drawn),3.28%
12,COc1ccccc1C(=O)NCCC(=O)NCC(c1ccco1)N1CCCCC1 (stereo not drawn),2.56%
13,O=C(Cc1ccc(-n2c(=O)[nH]c3ccccc3c2=O)cc1)N1CCN(c2cccc(Cl)c2)CC1,2.52%
14,C/C=C/c1ccc(OCC(=O)OCC(=O)Nc2c(C)nn(-c3ccccc3)c2C)c(OC)c1,1.88%
15,CCCCCN(C(=O)CCC(=O)OCC(=O)NC1CCC(C)CC1)c1c(N)n(CCCC)c(=O)[nH]c1=O (stereo not drawn),10.6%
16,CCCCN(C(=O)c1ccc(S(=O)(=O)N2CCOCC2)cc1)C1CCS(=O)(=O)C1 (stereo not drawn),-4.84%
17,O=C(Nc1ncccc1O)c1ccc(C(=O)c2ccccc2)cc1,-5%
18,CCN(CCCNC(=O)c1ccc2c(c1)NC(=O)CN2C)c1cccc(C)c1,20.7% (active)
19,Cc1sc2nc(CSCC(=O)NC3CCCCC3)[nH]c(=O)c2c1C,1.87%
20,Cc1ccc(/C=C(\C#N)C(=O)Nc2cccc3ncccc23)o1,24.4% (active)
21,CC1=C(C(=O)Nc2ccccc2)C(c2ccco2)C(C#N)=C(SCC(N)=O)N1 (stereo not drawn),-0.887%
